High-throughput results (PubChem BioAssay)
DT40 TDP1 CPT: growth inhibition of DT40 Tdp1-/-;hTDP1 cells with camptothecin (screen for TDP1 inhibitors); chicken DT40 Tdp1-/-;hTDP1 cells + 20 nM CPT, ATP luminescence, 48 h; Potency, µM (top dose mostly 46.2 µM), for inactives: at the top dose activity change, negative = growth inhibition, usual class: inhibitors; 420,000 tested, 12% active; AID 686979; note: potency is the fitted concentration of half-maximal effect; % is set by controls: 0 for no effect and ±100 for the full control effect; nearly all actives have a fitted effect of over 55% in size
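Chicken DT40 Tdp1-/- cells stably complemented with human TDP1 were seeded at 400 cells/well in medium containing 20 nM camptothecin, exposed to pin-transferred compounds, and grown at 37 °C for at least 48 hr. Viability was read as ATP luminescence.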
HepG2 tox: HepG2 cytotoxicity, counter-screen for TGF-b inhibitors. HepG2 CAGA-GFP viability, ATP luminescence, 18 h. AID 588856. Potency, µM (series often up to 46.1 µM), for inactives: top-dose activity change, negative = cytotoxicity, actives largely listed as cytotoxic. 410,000 tested, 0.76% active; note: potency is the fitted concentration of half-maximal effect
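HepG2 CAGA-GFP cells (1000/well, DMEM with 1% FBS) received compound, then TGF-beta at 500 pg/mL final, and were incubated 18 hours at 37 degrees C. Viability was read by CellTiter-Glo luminescence. Media-only wells were set as complete cell-killing and DMSO as no toxicity.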
IL1B secr inh: blocks inflammasome-driven IL-1 beta release; activity change, % at 57.5 µM; AID 743279; 360,000 tested, 4.7% active; THP-1 LPS/ATP IL-1B secretion, AlphaLISA, 16 h; stronger effect = lower value; in the data active = activity change below about -50%; inconclusive = mostly about -30% to -49%; note: % is set by controls: 0 for no effect and ±100 for the full control effect
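THP-1 cells pretreated 1 hr with compounds (up to 57.5 uM final), then stimulated with LPS (250 ng/mL final) plus ATP (1.25 mM final); secreted IL-1B measured by AlphaLISA after 16 hr, decreased signal indicating inhibition.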
TDP1 inh: blocks human tyrosyl-DNA phosphodiesterase 1; recombinant TDP1, AlphaScreen DNA substrate cleavage; 350,000 tested, 0.28% active; Potency, µM (series often up to 130 µM), for the others: top-dose activity change, negative = inhibition, hits mostly inhibitors; Q9NUW8; note: potency is the fitted concentration of half-maximal effect; % is set by controls: 0 for no effect and ±100 for the full control effect; nearly all actives have a fitted effect of over 40% in size
Target sequence (Q9NUW8 whole entry, looked up): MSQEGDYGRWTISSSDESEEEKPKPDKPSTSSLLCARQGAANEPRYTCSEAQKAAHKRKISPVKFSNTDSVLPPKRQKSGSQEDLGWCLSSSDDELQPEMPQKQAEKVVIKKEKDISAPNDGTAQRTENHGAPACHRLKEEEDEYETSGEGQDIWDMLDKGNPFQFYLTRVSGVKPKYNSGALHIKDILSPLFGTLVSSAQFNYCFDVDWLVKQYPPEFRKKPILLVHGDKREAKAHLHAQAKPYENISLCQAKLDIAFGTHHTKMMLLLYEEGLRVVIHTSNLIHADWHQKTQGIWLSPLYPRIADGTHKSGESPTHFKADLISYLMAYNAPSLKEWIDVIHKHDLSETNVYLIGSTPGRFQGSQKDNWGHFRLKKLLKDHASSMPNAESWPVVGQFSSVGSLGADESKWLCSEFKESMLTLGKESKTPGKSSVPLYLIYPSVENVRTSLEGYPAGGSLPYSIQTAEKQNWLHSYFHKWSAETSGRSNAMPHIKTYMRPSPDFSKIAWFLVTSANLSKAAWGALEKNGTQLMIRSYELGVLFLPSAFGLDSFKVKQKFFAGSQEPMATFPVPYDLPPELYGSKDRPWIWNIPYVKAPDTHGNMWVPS
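Enzyme-compound mixtures sat 15 min at room temperature, followed by a 5 min reaction with 15 nM final substrate and 10 min with AlphaScreen beads. Recombinant human Tdp1 was used at 1 nM final.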
TGFb SMAD3 inh: inhibitors of TGF-b signaling; Potency, µM (titrated, usually from 46.1 µM), without a hit: top-dose activity, negative = inhibition, hits mostly inhibitors; 410,000 tested, 1.2% active; HepG2 CAGA-GFP TGF-b/SMAD3 reporter, GFP fluorescence, 18 h; TGF-beta stimulated, 500 pg/mL final; note: potency is the fitted concentration of half-maximal effect; % is set by controls: 0 for no effect and ±100 for the full control effect; nearly all actives have a fitted effect of over 65% in size
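First, reporter cells (HEPG2 CAGA-GFP) rested 2 h at 37 degrees C. Next, compounds were pinned in and TGF-beta added to 500 pg/mL final. After 18 h, GFP was imaged per cell and summed per well.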
TDP1 cell noCPT: qHTS for Inhibitors of human tyrosyl-DNA phosphodiesterase 1 (TDP1): qHTS in cells in absence of CPT; AID 686978, 2013; Potency, µM (series often up to 46.2 µM), without a hit: at the highest dose activity change, negative = growth inhibition, hits mostly inhibitors; 420,000 tested, 15% active; DT40 Tdp1-/- hTDP1 cells, no CPT, ATP luminescence, 48 h; note: potency is the fitted concentration of half-maximal effect; % is set by controls: 0 for no effect and ±100 for the full control effect; nearly all actives have a fitted effect of over 55% in size
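Stably hTDP1-transfected Tdp1-null chicken DT40 cells were treated with library compounds minus camptothecin and grown for at least 48 hr at 37 °C, after which cellular ATP was quantified by luminescence.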
Numbers without * were called inactive; ? = inconclusive; . = no result given; [ ] = remark or other dose. In the library only some 18% were active in any assay of this set; here they are far more common. Unless noted, calls come from the whole dose curve; as a rule, active = well fitted curve in the direction sought with a large enough effect; inconclusive = small, poorly fitted or top-dose-only effect, or another doubt; inactive = no such curve, though single readings can be large; an effect the other way counts as inactive or inconclusive.

SMILES	DT40 TDP1 CPT	HepG2 tox	IL1B secr inh	TDP1 inh	TGFb SMAD3 inh	TDP1 cell noCPT
CC[C@@]12CCCN3CCc4c(n(c5ccccc45)C(=O)C1)[C@H]32	.	.	.	12%[21 µM]	.	.
Oc1ccc(O)c(Cc2nc3ccccc3[nH]2)c1	?	-12%	-22	0%	5%	8.2µM*
CCOC(=O)Cc1csc(NC(=O)CCc2ccc(S(=O)(=O)N3CCOCC3)cc2)n1	?	1%	15	6%	-19%	?
CCC(Oc1ccccc1)C(=O)Nc1ccc(OCc2cc(=O)n3ccccc3n2)cc1 (stereo not drawn)	?	-21%	.	0%	0%	?
COc1ccc(N(CC(=O)N/N=C/c2ccc3c(c2)OCO3)S(=O)(=O)c2ccccc2)cc1	.	.	.	-3%	.	.
COc1ccc(CNC(=O)C2CCN(C(=O)c3ccc(-n4ccc5ccccc54)s3)CC2)cc1	10µM*	-36%	.	-3%	?	13µM*
CCOc1ccc(NC(=O)c2cnn(-c3ccc(C)c(Cl)c3)c2C2CCNCC2)cc1	23µM*	-27%	.	-1%	-26%	?
CCCCOc1ccc([N+](=O)[O-])cc1C(=O)O	-13%	-12%	1	0%	-9%	-15%
Cc1ccccc1Nc1c(-c2cccnc2)nc2cccc(C)n12	?	-14%	3	3%	?	21µM*
Cc1ccc(-c2nnc(SCC(=O)NC3CCCC3)nc2-c2ccc(C)cc2)cc1	18µM*	-7%	.	0%	?	13µM*
COc1ccc(S(=O)(=O)n2cnc3cc(C)c(C)cc32)cc1	?	-7%	-6	2%	-5%	?
O=C(CSc1nccc(=O)[nH]1)Nc1ccc(F)c(Cl)c1	-9%	1%	-5	2%	?	-1%
CCOc1cc(/C=C2/COc3ccccc3C2=O)ccc1OCC(=O)N(C)C	?	5%	-16	4%	3%	?
CCCCn1c(N)c(N(CC(C)C)C(=O)C2CC(=O)N(Cc3ccco3)C2)c(=O)[nH]c1=O (stereo not drawn)	-10%	-3%	-6	0%	-6%	6%
NS(=O)(=O)c1cccc(NC(=O)COC(=O)c2cc(-c3ccc(Cl)cc3)nc3ccccc23)c1	?	-111%	?	0%	?	?
COc1cc(NC(=O)c2cc(-c3ccc(Cl)c(Cl)c3)on2)cc(OC)c1OC	8.2µM*	7%	.	0%	-19%	?
O=C(NCCSCc1ccco1)Nc1ccc(Cl)cc1	?	-1%	-5	2%	28%	12µM*
C=C(C)COc1ccc2c(C)c(CC(=O)N3C[C@H]4C[C@@H](C3)c3cccc(=O)n3C4)c(=O)oc2c1C	15µM*	1%	-8	.	11%	18µM*
CN1CCC(NCCC(c2ccc(F)cc2)c2ccc(Cl)cc2)CC1 (stereo not drawn)	5.8µM*	16µM*	-103*	.	?	5.8µM*
Cc1ccc(-c2cc(-c3coc4ccccc4c3=O)c3c(n2)-c2ccccc2OC3)cc1	?	-13%	.	3%	3%	-26%
COc1cccc(-c2cc(N3CCN(C(=O)c4ccoc4)CC3)n3nc(-c4cccc(Cl)c4)cc3n2)c1	15µM*	-3%	-6	.	-4%	8.2µM*
O=C(c1cc(C(F)(F)F)cc(C(F)(F)F)c1)N1CCC2(CC1)CCN(c1ccncc1)CC2	26µM*	.	.	.	.	18µM*
COC(=O)Cn1c(C)nc([N+](=O)[O-])c1Br	-30%	-16%	?	0%	?	?
COc1ccc(NC(=O)Cn2ncc3c4ccccc4n(Cc4ccccc4)c3c2=O)cc1OC	-5%	-2%	.	0%	-15%	-14%
CCCn1c(=N)n(CC(O)c2ccc(C)cc2)c2ccccc21 (stereo not drawn)	?	-45%	?	2%	-19%	23µM*
SMILES	DT40 TDP1 CPT	HepG2 tox	IL1B secr inh	TDP1 inh	TGFb SMAD3 inh	TDP1 cell noCPT
COc1ccc(C(=O)c2sc(NC(C)C)nc2N)cc1OC	?	19%	-109*	4%	?	23µM*
Cc1ccc(C)c(NC(=S)NCCSc2ccc(Cl)cc2)c1	21µM*	-5%	?	9%	?	16µM*
COc1ccc2sc(N(Cc3cccnc3)C(=O)C3CCCCC3)nc2c1	13µM*	-46%	.	3%	?	23µM*
CN(C)C(=O)COc1ccc2c(-c3ccccc3)cc(=O)oc2c1	0%	-14%	-2	.	7%	-1%
C[C@H](CO)N1C[C@H](C)[C@@H](CN(C)C(=O)Nc2ccc(C(F)(F)F)cc2)Oc2ccc(NC(=O)C3CCCCC3)cc2C1=O	?	-1%	-53*	-1%	-26%	?
O=[N+]([O-])c1cc(C(F)(F)F)cc([N+](=O)[O-])c1NCCNC(=S)Nc1ccc(Cl)c(Cl)c1	?	11µM*	-80*	10%	11µM*	21µM*
CC(=O)c1ccc(NC(=O)c2ccc3c(c2)N(Cc2cccc(Cl)c2)C(=O)c2ccccc2S3(=O)=O)cc1	.	-1%	.	1%	-3%	.
O=C(Nc1ccc(O)c(C(=O)O)c1)Oc1ccccc1	0%	-5%	-12	-3%	-17%	-20%
COCCNC(=O)c1c(N)n(/N=C/c2ccc(F)cc2)c2nc3ccccc3nc12	?	-3%	-26	3%	-1%	?
CCCCN(C(=O)Cn1nnc2ccccc21)C(C(=O)NCCOC)c1cccs1 (stereo not drawn)	9%	7%	9	0%	-2%	15%
Clc1ncnc2scc(C3COc4ccccc4O3)c12 (stereo not drawn)	?	-34%	-55*	2%[56.1 µM]	?	16µM*
CCOc1cc2c(cc1OCC)CN(CC(=O)Nc1ccccc1C(=O)NC1CC1)CC2	?	-19%	-26	2%	6%	-14%
NC(=O)C1=C(c2ccccc2)c2ccccc2C1=O	2.9µM*	-2%	-102*	.	?	5.2µM*
O=C1c2ccccc2C(=O)N1CCCOc1ccccc1	7%	-3%	44	-4%	1%	7%
CCCn1c(SCC(=O)N2CCc3ccccc3C2)nc2c1c(=O)n(C)c(=O)n2C	?	6%	22	3%	12%	?
CN1C(=O)C(C)(C)c2cc(S(=O)(=O)N3CCN(c4ccccc4)CC3)ccc21	?	-8%	13	.	2%	?
CCCCN1C(=N)N([C@@H](C)CN2CCC[C@H]2CN2C(N)=NC[C@H]2CC(C)C)C[C@H]1[C@H](C)CC	23µM*	4%	0	-13%	17%	16µM*
CCN(CC)C(=O)CSc1nc2c(sc(=S)n2-c2ccccc2)c(=O)n1-c1ccccc1OC	9.2µM*	-2%	-6	.	0%	?
O=C(Nc1cccc(-c2nc3cccnc3s2)c1)c1ccco1	-23%	0%	6	9%	0%	?
CN(C)Cc1nc2c(c(=O)[nH]1)C(C)(C)Cc1ccccc1-2	-3%	-1%	-3	-2%	4%	11%
